The test system of test [1] is Wnt5a (protein binding on small-molecule microarray). Nature of the test: Wnt5a binders on small-molecule microarray, primary screen, biophysical, 635/667 nm fluorescence (AID 1142).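 Note: fluorescence read at 667 nm with signal to noise per printed feature.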 The following applies: 635 nm fluorescence, higher = more signal.
Test [2] in a line: cell viability in Huh7 cells, primary screen, cytotoxicity control for HCV replication inhibitor project, CellTiter-Glo luminescence, basal, 48 h (AID 1143).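 Note: Huh7 hepatoma cells carrying a hepatitis C replication reporter with no stimulus; test concentration not given here.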 The following applies: Huh7 HCV replicon, higher = more signal, called active from +8 up or from −8 down.
A short description of test [3]: P. aeruginosa biofilm formation inhibitors, primary screen, PAO1 strain, BacTiter-Glo luminescence, LB-PBS (AID 1144). The following applies: 12 h, higher = more signal.
The nature of test [4]: CREB reporter modulators without forskolin, primary screen, cell-based, PC12, CRE-LacZ reporter, unstimulated (AID 1145). The following applies: no forskolin, luminescence, 4.5 h, higher = more signal, called active from +8 up or from −8 down.
Test [5] in a line: CREB reporter modulators under forskolin, primary screen, cell-based, PC12, CRE-LacZ reporter, forskolin-stimulated (AID 1146).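 Note: PC12 cells with 6xCRE LacZ reporter stimulated by forskolin 10 µM; beta-galactosidase reporter signal reflecting CREB driven transcription.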 The following applies: luminescence, 4.5 h, higher = more signal, called active from +8 up or from −8 down.
For test [6], the target named is Streptavidin (Streptomyces avidinii) (UniProt P22629). Nature of the test: streptavidin binders on small-molecule microarray, primary screen, artefact control for SMM compound annotation, biophysical, 635/667 nm fluorescence (AID 1147).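 Note: signal reflects streptavidin binding to arrayed compounds as a control protein.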 The following applies: streptavidin binding, higher = more signal.
A short description of test [7]: small-molecule binders of probe aInhba, primary screen, biochemical, small-molecule microarray, 635/667 nm fluorescence (AID 1148).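 Note: score merges 667nm spot fluorescence with signal-to-noise for antibody binding to printed compounds.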 The note with it: higher = more signal.
Test [8] has as its target Torsin-1A (Homo sapiens) (UniProt O14656). Nature of the test: torsin A binders from cell lysate, primary screen, small-molecule microarray, wild-type, 635/667 nm (AID 1149). The following applies: COS7 hTOR1A-WT lysate, 635 nm fluorescence, higher = more signal.
For test [9] the target is unchanged. Nature of the test: small-molecule binders of mutant TOR1A in lysate, primary screen, cell lysate, small-molecule microarray, COS7 lysate, 635/667 nm fluorescence (AID 1150).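 Note: score pools 667 nm emission and signal to noise measuring lysate protein binding.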 The note with it: COS7 hTOR1A mutant lysate, 635 nm fluorescence, higher = more signal.
Test [10] relates to Sonic hedgehog protein (Shh). The experiment in a line: small-molecule binders of Shh protein, primary screen, biochemical, small-molecule microarray, 635/667 nm fluorescence (AID 1151).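 Note: Shh protein binding to compounds spotted on small-molecule microarray slides; score combines spot fluorescence intensity with signal-to-noise across triplicate slides.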 The following applies: small-molecule microarray binding, 635 nm fluorescence; higher = more signal.

Calls of active or inactive are those of the source. Unless noted, the rule behind the calls is not given here.

Streptavidin (Streptomyces avidinii), sequence (P22629 whole entry, looked up): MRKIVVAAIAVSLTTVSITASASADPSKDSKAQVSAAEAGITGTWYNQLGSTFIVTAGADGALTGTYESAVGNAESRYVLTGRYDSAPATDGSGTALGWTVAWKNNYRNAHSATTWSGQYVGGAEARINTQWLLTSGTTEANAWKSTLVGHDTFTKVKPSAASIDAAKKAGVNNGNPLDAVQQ
Torsin-1A (Homo sapiens), sequence (O14656 whole entry, looked up): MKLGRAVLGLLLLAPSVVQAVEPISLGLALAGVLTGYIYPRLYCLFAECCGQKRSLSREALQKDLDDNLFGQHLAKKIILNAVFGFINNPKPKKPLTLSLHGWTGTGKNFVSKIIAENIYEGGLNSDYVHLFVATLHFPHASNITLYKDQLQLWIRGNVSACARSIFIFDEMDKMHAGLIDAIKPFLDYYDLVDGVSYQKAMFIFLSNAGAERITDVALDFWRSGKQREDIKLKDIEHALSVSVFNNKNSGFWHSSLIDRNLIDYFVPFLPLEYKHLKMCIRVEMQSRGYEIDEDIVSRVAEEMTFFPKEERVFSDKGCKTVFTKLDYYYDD

On to `O=C(NCCN1CCOCC1)C1N=C(c2ccc(OCCCO)cc2)N(c2ccccc2)O1` (stereo not given), for which the composite z-score in test [1] worked out at 0.889; in [6] it was 0.284; in test [7], 0.0219; with Torsin-1A (Homo sapiens) [8], 1.86; with Torsin-1A (Homo sapiens) [9] it was 2.3; in test [10], 1.42. The z-score in [2] is 0.213 (inactive); in [3], 1.27 (inactive); in test [4], 1.78 (inactive); in test [5], 0.552 (inactive).
For `[N-]=[N+]=Nc1ccccc1[C@@H]1OC(c2ccc(OCCCO)cc2)=N[C@]1(CCS(=O)(=O)c1ccccc1)C(N)=O`, the composite z-score in test [1] is 0.903; in [6] it was 2.03; in test [7], 0.207; in the test with Torsin-1A (Homo sapiens) [8], 0.641; with Torsin-1A (Homo sapiens) [9], 0.91; in test [10], -0.398. Moreover, the z-score was -1.12 (inactive) in test [2], 0.378 (inactive) in test [3], 0.218 (inactive) in test [4] and -1.09 (inactive) in [5].
With `O=C1c2ccccc2[C@](Cc2ccccc2I)(C(=O)NCCN2CCOCC2)[C@H](c2ccc(CO)cc2)N1C1CCCCC1`, the composite z-score came out at 0.379 in test [1]; 0.934 in [6]; 0.216 in test [7]; 0.873 with Torsin-1A (Homo sapiens) [8]; 0.469 with Torsin-1A (Homo sapiens) [9]; 1.52 in test [10]. Moreover, the z-score in test [2] is -3.69 (inactive); in test [3] it was 0.155 (inactive); in test [4] it was -0.168 (inactive); in test [5] it was -0.0922 (inactive).
As for `COc1ccc(/C=C/C=O)cc1`, the composite z-score in test [1] was 0.156; in [6], 0.166; in test [7], -0.102; in the test with Torsin-1A (Homo sapiens) [8] it was -0.238; with Torsin-1A (Homo sapiens) [9], 0.0564; in [10], 1.6. Besides, the z-score in [2] was 0.0307 (inactive); in [3], -0.577 (inactive); in test [4] it was 0.209 (inactive); in [5], 0.561 (inactive).
For the compound `C=CCOC(=O)[C@H]1[C@@H]2C(=O)O[C@@H](c3ccccc3)[C@@H](c3ccccc3)N2[C@@H](c2ccc(OCCOC(=O)[C@@H]3C[C@@H]4C(=O)N[C@@H](CCCCNC(C)=O)C(=O)N4[C@@H]3c3ccc(O)cc3)cc2)[C@]12C(=O)Nc1ccccc12`, the composite z-score in test [1] was 0.39; in [6] it was -0.0038; in test [7], 0.095; with Torsin-1A (Homo sapiens) [8], 0.665; in the test with Torsin-1A (Homo sapiens) [9] it was 0.505; in test [10], 2.05. Also, the z-score in test [2] is -0.0424 (inactive); in [3] it was -0.122 (inactive); in test [4] it was -0.126 (inactive); in test [5], -0.464 (inactive).
With `COc1cc2c(cc1OC)CN(C(=O)[C@H]1[C@@H]3C(=O)O[C@@H](c4ccccc4)[C@@H](c4ccccc4)N3[C@@H](c3ccc(O)cc3)[C@]13C(=O)Nc1ccc(C#CCCO)cc13)CC2`, the composite z-score in test [1] is -0.0279; in test [6] it was 0.491; in test [7], -0.0405; in the test with Torsin-1A (Homo sapiens) [8], 0.0143; with Torsin-1A (Homo sapiens) [9], 0.618; in test [10], 0.0545. For the same compound, the z-score in test [2] was -1.04 (inactive); in test [3] it was -0.827 (inactive); in test [4], 0.0653 (inactive); in test [5], -0.163 (inactive).
Take `C=CCN1C(=O)[C@]2(O[C@H](CCn3cc([C@H](O)c4ccccc4)nn3)[C@@H]([Si](C)(C)c3ccc(OC)cc3)[C@@H]2C)c2cc(N3CCC3=O)ccc21`: the composite z-score in test [1] was 0.979; in test [6], -0.0806; in [7], 0.481; with Torsin-1A (Homo sapiens) [8], 0.279; in the test with Torsin-1A (Homo sapiens) [9] it was 0.398; in test [10], 2.08. The z-score in test [2] is -4.37 (inactive); in test [3], -0.549 (inactive); in test [4], 2.37 (inactive); in test [5], -0.229 (inactive).
As to `COc1ccccc1CN1C(=O)c2ccccc2[C@@H](C(=O)NC2CC2)[C@@H]1c1ccc(CO)cc1`, the composite z-score in [1] worked out at 0.845; in [6] it was 0.53; in test [7], 0.297; with Torsin-1A (Homo sapiens) [8], 0.848; with Torsin-1A (Homo sapiens) [9], 0.385; in [10] it was 1.8. The z-score in test [2] was -0.132 (inactive); in [3] it was 0.217 (inactive); in test [4], -0.709 (inactive); in test [5] it was -1.03 (inactive).
As to `NC(=O)NCC#Cc1ccc2c(c1)[C@]1(C(=O)N2)[C@H](C(N)=O)[C@H]2C(=O)O[C@H](c3ccccc3)[C@H](c3ccccc3)N2[C@@H]1c1ccc(O)cc1`, the composite z-score in test [1] is 0.0344; in test [6] it was -0.104; in test [7], 1.34; with Torsin-1A (Homo sapiens) [8], 0.2; in the test with Torsin-1A (Homo sapiens) [9], 1; in [10], -0.41. The z-score in [2] was -0.0803 (inactive); in test [3], -0.00225 (inactive); in test [4] it was 0.712 (inactive); in test [5] it was -0.0696 (inactive).
As to `CCCC[C@@H]1C[C@H]1[C@@H](NC(=O)C(C)(C)C)c1ccc(C(F)(F)F)cc1`, the composite z-score was -0.96 in [1]; 0.0267 in [6]; -0.0405 in test [7]; -0.49 with Torsin-1A (Homo sapiens) [8]; -0.869 with Torsin-1A (Homo sapiens) [9]; -1.7 in test [10]. Further, the z-score in [2] was -4.27 (inactive); in test [3], 0.0317 (inactive); in test [4], 0.201 (inactive); in [5], 1.44 (inactive).
Consider `Cc1ccc(S[C@]2(C(=O)NCCCN(C)C)CC(=O)N(Cc3cc(C(F)(F)F)cc(C(F)(F)F)c3)[C@@H]2c2ccc(CO)cc2I)cc1`, for which the composite z-score in [1] was -0.116; in [6] it was -0.0724; in test [7], 0.172; in the test with Torsin-1A (Homo sapiens) [8], -0.314; with Torsin-1A (Homo sapiens) [9], -0.88; in [10], -0.503. Further, the z-score in test [2] was -1.21 (inactive); in [3], 0.463 (inactive); in [4] it was -0.994 (inactive); in [5], 1.23 (inactive).
Take `CCCC[C@H]1OB(O)C[C@H]2C1=C(COC)C[C@H]1C(=O)N(C)C(=O)[C@H]12`: the composite z-score in test [1] was 0.277; in test [6] it was 0.727; in [7], -0.0093; with Torsin-1A (Homo sapiens) [8], 0.408; in the test with Torsin-1A (Homo sapiens) [9], 0.301; in test [10], 1.32. Also, the z-score was 0.203 (inactive) in test [2], 0.573 (inactive) in test [3], 0.76 (inactive) in test [4] and 0.505 (inactive) in [5].
As to `C=CCNC(=O)[C@@H]1[C@H]2C(=O)O[C@H](c3ccccc3)[C@H](c3ccccc3)N2[C@H](c2ccccc2OCCO)[C@@]12C(=O)N(C(=O)OCCOC)c1ccccc12`, the composite z-score is 0.562 in [1]; 0.209 in test [6]; -0.0259 in test [7]; 0.226 in the test with Torsin-1A (Homo sapiens) [8]; 0.603 in the test with Torsin-1A (Homo sapiens) [9]; 2.17 in test [10]. Also, the z-score in test [2] is -4.46 (inactive); in [3], 1.23 (inactive); in test [4], 0.204 (inactive); in [5], -0.768 (inactive).

The values are drawn from PubChem BioAssay.
